Where a name gives a salt, the structure may show the parent alone. ± gives the standard deviation of the averaged measurements.
These compounds were tested on Danio rerio Tg(wt1b:EGFP) embryo, pronephros (assay: fraction of imaged embryos annotated as normal kidney; higher = less nephrotoxic; extreme values may be limits of the assay). Conditions: 25 µM; exposure: 24-48 hpf.
How it was run: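 The read-out is the proportion of embryos in each treatment manually annotated as normal-kidney. Exposure ran from 24 to 48 hpf at 28.5°C in 12-well plates, using dechorionated Tg(wt1b:EGFP) zebrafish embryos in 5 mM HEPES-buffered E3 with 0.003% PTU, 0.5% DMSO and 25 μM compound. For imaging, larvae were anaesthetised with tricaine, positioned dorsally in agarose-filled 96-well plates and captured by widefield fluorescence (470 nm, 10 z-slices), with scoring done on maximum projections.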

Structure (SMILES) | fraction of imaged embryos annotated as normal kidney
CCCCNc1c(C(=O)OCC)c(C)nc2c1cnn2CC [Tracazolate hydrochloride] | 0.917
CCCCNc1ccc(C(=O)OCCN(C)C)cc1 | 0.833
CN(C)CCC(c1ccc(Cl)cc1)c1ccccn1 (stereo not given) [Chlorpheniramine maleate] | 0.667
CCCCc1cc2ccccc2c(OCCN(C)C)n1 [Dimethisoquin hydrochloride] | 0.917
CC1(C)O[C@@H]2[C@@H](CO[C@@]3(COS(N)(=O)=O)OC(C)(C)O[C@@H]23)O1 [Topiramate] | 0.583
Clc1ccc(Cn2c(CN3CCCC3)nc3ccccc32)cc1 [Clemizole hydrochloride] | 0.545
Cn1c(NCCN(CCO)CCCc2ccc([N+](=O)[O-])cc2)cc(=O)n(C)c1=O [Nifekalant] | 0.833
C#C[C@]1(OC(C)=O)CC[C@H]2[C@@H]3CCC4=CC(=NO)CC[C@@H]4[C@H]3CC[C@@]21CC (mixture of isomers) [Norgestimate] | 0.0833
O=C(CCNNC(=O)c1ccncc1)NCc1ccccc1 [Nialamide] | 0.583
O=C(O)CNC(=O)C(CS)Cc1ccccc1 (stereo not given) [Thiorphan] | 0.75
COc1cc([C@@H]2c3cc4c(cc3[C@@H](O[C@@H]3O[C@@H]5CO[C@@H](C)O[C@H]5[C@H](O)[C@H]3O)[C@H]3COC(=O)[C@H]23)OCO4)cc(OC)c1O [Etoposide] | 0.75
CCCN(CCC)CCc1cccc2c1CC(=O)N2 [Ropinirole hydrochloride] | 0.75
CCn1cc(C(=O)O)c(=O)c2cc(F)c(N3CCNC(C)C3)c(F)c21 (stereo not given) [Lomefloxacin hydrochloride] | 0.5
N[C@H]1CONC1=O [(S)-(-)-Cycloserine] | 0.5
CCN1CCN(C(=O)N[C@@H](C(=O)N[C@@H]2C(=O)N3[C@@H]2SC(C)(C)[C@@H]3C(=O)O)c2ccccc2)C(=O)C1=O [Piperacillin sodium salt] | 0.667
CNCCCC12CCC(c3ccccc31)c1ccccc12 [Maprotiline hydrochloride] | 0.909
NC[C@H]1O[C@H](O[C@H]2[C@H](O)[C@@H](O[C@H]3O[C@H](CO)[C@@H](O)[C@H](N)[C@H]3O)[C@H](N)C[C@@H]2N)[C@H](N)C[C@@H]1O [Tobramycin] | 0.583
Nc1nc2c(ncn2COC(CO)CO)c(=O)[nH]1 [Ganciclovir] | 0.917
CS(=O)(=O)c1ccc([C@@H](O)[C@@H](CO)NC(=O)C(Cl)Cl)cc1 [Thiamphenicol] | 1
CN[C@@H]1[C@H](O[C@H]2[C@H](O[C@H]3[C@H](O)[C@@H](O)[C@H](N=C(N)N)[C@@H](O)[C@@H]3N=C(N)N)O[C@@H](C)[C@]2(O)C=O)O[C@@H](CO)[C@H](O)[C@H]1O [Streptomycin sulfate] | 0.917
CC(=O)NS(=O)(=O)c1ccc(N)cc1 [Sulfacetamide sodic hydrate] | 1
CCN(CC)CCOC(=O)C1(C2CCCCC2)CCCCC1 [Dicyclomine hydrochloride] | 0.727
Clc1ccc(C(c2ccccc2Cl)C(Cl)Cl)cc1 (stereo not given) [Mitotane] | 0.909
CN(Cc1cnc2nc(N)nc(N)c2n1)c1ccc(C(=O)N[C@@H](CCC(=O)O)C(=O)O)cc1 [Methotrexate] | 0.917
C=CCN1CCCC1CNC(=O)c1cc2nn[nH]c2cc1OC (stereo not given) [Alizapride hydrochloride] | 0.917

What follows are compounds tested on Danio rerio Tg(wt1b:EGFP) embryo, pronephros (assay: pronephric angle neck segment to proximal convoluted tubule (mean of left and right), fold change vs DMSO control; higher = larger pronephric angle). Conditions: 25 µM; exposure: 24-48 hpf.
How it was run: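 Distances and angles describing the pronephros were computed by a Fiji macro from 16 reference points set manually on maximum projections of dorsal images. These images came from dechorionated Tg(wt1b:EGFP) zebrafish embryos held in agarose-filled 96-well plates after exposure to 25 μM compound in 0.5% DMSO, in HEPES-buffered E3 with 0.003% PTU, from 24 to 48 hpf at 28.5°C. Any value more than 2 SD from the feature mean was excluded. Features are stated as fold change relative to the mean of same-day DMSO-treated embryos.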

Structure (SMILES) | pronephric angle neck segment
CN1CCN(C2=Nc3ccccc3Oc3ccc(Cl)cc32)CC1 [Loxapine succinate] | 1.06 ± 0.013
Cn1c([N+](=O)[O-])cnc1COC(N)=O [Ronidazole] | 1.02 ± 0.016
CC(=O)Oc1ccccc1C(=O)Oc1ccccc1C(=O)O [Acetylsalicylsalicylic acid] | 1.017 ± 0.0041
O=C(O)/C=C/c1ccc(Cn2ccnc2)cc1 [Ozagrel hydrochloride] | 0.98 ± 0.011
O=S(=O)(O)c1cc(O)ccc1O [Ethamsylate] | 0.9847 ± 0.0033
CCC(=O)O[C@@H](O[P@](=O)(CCCCc1ccccc1)CC(=O)N1C[C@H](C2CCCCC2)C[C@H]1C(=O)O)C(C)C [Fosinopril] | 1.03 ± 0.013
Nc1ccc(S(=O)(=O)c2ccc(N)cc2)cc1 [Dapsone] | 1.14 ± 0.042
CCCOc1ccc2[nH]c(NC(=O)OC)nc2c1 [Oxibendazol] | 1.8 ± 0.035
O=C(CCCCC(=O)Nc1c(I)cc(I)c(C(=O)O)c1I)Nc1c(I)cc(I)c(C(=O)O)c1I [Iodipamide] | 1.0067 ± 0.00076
CN1CC2c3ccccc3Oc3ccc(Cl)cc3C2C1 (stereo not given) [Asenapine maleate] | 0.7772 ± 0.0031
CN(C)CCC(c1ccc(Br)cc1)c1ccccn1 (stereo not given) [Brompheniramine maleate] | 1.05 ± 0.056
O=C1NCCN1c1ncc([N+](=O)[O-])s1 [Niridazole] | 1.14 ± 0.077
COc1ccc2cc(CCC(C)=O)ccc2c1 [Nabumetone] | 1.06 ± 0.038
Clc1ccc(C(Cn2ccnc2)OCc2csc3c(Cl)cccc23)c(Cl)c1 (stereo not given) [Sertaconazole nitrate] | 1.56 ± 0.052
C[C@@H](O)[C@H]1C(=O)N2C(C(=O)O)=C(SCCNC=N)C[C@H]12 [Imipenem] | 0.951 ± 0.015
CCCCNc1c(C(=O)OCC)c(C)nc2c1cnn2CC [Tracazolate hydrochloride] | 1.06 ± 0.015
CCCCNc1ccc(C(=O)OCCN(C)C)cc1 | 1.057 ± 0.0014
CN(C)CCC(c1ccc(Cl)cc1)c1ccccn1 (stereo not given) [Chlorpheniramine maleate] | 0.969 ± 0.0027
CCCCc1cc2ccccc2c(OCCN(C)C)n1 [Dimethisoquin hydrochloride] | 0.9905 ± 0.004
CC1(C)O[C@@H]2[C@@H](CO[C@@]3(COS(N)(=O)=O)OC(C)(C)O[C@@H]23)O1 [Topiramate] | 1 ± 0.025

Structure (SMILES) | pronephric angle neck segment
Clc1ccc(Cn2c(CN3CCCC3)nc3ccccc32)cc1 [Clemizole hydrochloride] | 1.02 ± 0.08
Cn1c(NCCN(CCO)CCCc2ccc([N+](=O)[O-])cc2)cc(=O)n(C)c1=O [Nifekalant] | 0.9169 ± 0.0049
C#C[C@]1(OC(C)=O)CC[C@H]2[C@@H]3CCC4=CC(=NO)CC[C@@H]4[C@H]3CC[C@@]21CC (mixture of isomers) [Norgestimate] | 1.37 ± 0.015
O=C(CCNNC(=O)c1ccncc1)NCc1ccccc1 [Nialamide] | 0.99 ± 0.061
O=C(O)CNC(=O)C(CS)Cc1ccccc1 (stereo not given) [Thiorphan] | 0.994 ± 0.017
COc1cc([C@@H]2c3cc4c(cc3[C@@H](O[C@@H]3O[C@@H]5CO[C@@H](C)O[C@H]5[C@H](O)[C@H]3O)[C@H]3COC(=O)[C@H]23)OCO4)cc(OC)c1O [Etoposide] | 0.982 ± 0.013
CCCN(CCC)CCc1cccc2c1CC(=O)N2 [Ropinirole hydrochloride] | 0.991 ± 0.037
CCn1cc(C(=O)O)c(=O)c2cc(F)c(N3CCNC(C)C3)c(F)c21 (stereo not given) [Lomefloxacin hydrochloride] | 1.12 ± 0.037
N[C@H]1CONC1=O [(S)-(-)-Cycloserine] | 1.025 ± 0.0084
CCN1CCN(C(=O)N[C@@H](C(=O)N[C@@H]2C(=O)N3[C@@H]2SC(C)(C)[C@@H]3C(=O)O)c2ccccc2)C(=O)C1=O [Piperacillin sodium salt] | 1.01 ± 0.046
CNCCCC12CCC(c3ccccc31)c1ccccc12 [Maprotiline hydrochloride] | 1.1 ± 0.058
NC[C@H]1O[C@H](O[C@H]2[C@H](O)[C@@H](O[C@H]3O[C@H](CO)[C@@H](O)[C@H](N)[C@H]3O)[C@H](N)C[C@@H]2N)[C@H](N)C[C@@H]1O [Tobramycin] | 1.01 ± 0.011
Nc1nc2c(ncn2COC(CO)CO)c(=O)[nH]1 [Ganciclovir] | 0.998 ± 0.018
CS(=O)(=O)c1ccc([C@@H](O)[C@@H](CO)NC(=O)C(Cl)Cl)cc1 [Thiamphenicol] | 0.978 ± 0.025
CN[C@@H]1[C@H](O[C@H]2[C@H](O[C@H]3[C@H](O)[C@@H](O)[C@H](N=C(N)N)[C@@H](O)[C@@H]3N=C(N)N)O[C@@H](C)[C@]2(O)C=O)O[C@@H](CO)[C@H](O)[C@H]1O [Streptomycin sulfate] | 0.959 ± 0.043
CC(=O)NS(=O)(=O)c1ccc(N)cc1 [Sulfacetamide sodic hydrate] | 0.9887 ± 0.0093
CCN(CC)CCOC(=O)C1(C2CCCCC2)CCCCC1 [Dicyclomine hydrochloride] | 1.16 ± 0.077
Clc1ccc(C(c2ccccc2Cl)C(Cl)Cl)cc1 (stereo not given) [Mitotane] | 1.05 ± 0.049
CN(Cc1cnc2nc(N)nc(N)c2n1)c1ccc(C(=O)N[C@@H](CCC(=O)O)C(=O)O)cc1 [Methotrexate] | 0.978 ± 0.014
C=CCN1CCCC1CNC(=O)c1cc2nn[nH]c2cc1OC (stereo not given) [Alizapride hydrochloride] | 1.02 ± 0.049
